Test [1] can be described thus: qHTS assay to identify small molecule agonists of H2AX (AID 1224845; active means well fitted activation curve with a large enough effect in the signal ratio in the repeat runs, not every such curve was filed as active; the % refers to the signal ratio). The method, boiled down:
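Phospho-H2AX Ser139 measured by HTRF (ex 320 nm; em 665 and 620 nm) after 24 hr antibody incubation. Compounds, 15 concentrations, 0.76% DMSO, were applied to CHO-K1 cells for 3hr at 37C before lysis.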

Test [2] is described as follows: qHTS assay to identify small molecule agonists of H2AX - cell viability counter screen (AID 1224847; calls by dose curve; further: top concentration of the series differs between compounds; nearly all actives have a fitted effect of over 30% in size). The method, boiled down: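 Wild-type CHO-K1 cells (10% FBS medium) were plated overnight at 37C, exposed to compounds at 15 concentrations for 3 hr at 37C (0.76% DMSO final), and viability was read as CellTiter-Glo luminescence after 30 min at room temperature.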

A short description of test [3]: qHTS assay to identify small molecule agonists of the estrogen related receptor (ERR) signaling pathway from Tox21 library (AID 1224849; calls by dose curve; further: nearly all actives have a fitted effect of over 15% in size). The method, boiled down:
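ERR reporter cells (NTP line) pre-incubated 6 hours at 37 C, then exposed to compounds for 18 hours at 37 C. ONE-Glo luciferase luminescence was read after 30 minutes at room temperature.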

Test [4] in a line: qHTS RealTime-Glo MT Cell Viability Assay in HepG2 cells - 24 hour (AID 1224867). Further: nearly all actives have a fitted effect of over 50% in size. The gist of the method: (§1)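 qHTS, HepG2, 600 cells/well, RealTime-Glo (NanoLuc + prosubstrate) added with cells; 5 h preincubation; DMSO compound addition; 37 C; luminescence at 0/8/16/24/32/40 h.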
Test [5] is described as follows: qHTS RealTime-Glo MT Cell Viability Assay in HEK293 cells - 32 hour (AID 1224868). Further: top concentration of the series differs between compounds; nearly all actives have a fitted effect of over 50% in size. The method, boiled down: (§2)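 Assay medium contained NanoLuc luciferase plus cell-permeant prosubstrate, added with HEK293 cells at 600 cells/well. After 5 h at 37 C/5% CO2 compounds were added; plates stayed at 37 C for 40 h with serial luminescence reads.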
Test [6] is described as follows: A CellTox Green Cytotoxicity Assay to monitor cytotoxicity in HEK293 cells - 0 hour (AID 1224869). Further: nearly all actives have a fitted effect of over 50% in size. The gist of the method: (§3)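 HEK293 cells, 600/well, were preincubated 5 hours and then exposed to compounds at 37 C for up to 40 hours. A cell-impermeant cyanine dye staining dead-cell DNA was read by fluorescence at 0, 8, 16, 24, 32 and 40 h time points.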
A short description of test [7]: qHTS RealTime-Glo MT Cell Viability Assay in HepG2 cells - 40 hour (AID 1224870). Further: nearly all actives have a fitted effect of over 50% in size. The gist of the method:
(§4)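 Real-time viability: cells seeded at 600 per well together with NanoLuc and cell-permeant prosubstrate, compounds added after 5 h incubation. Luminescence tracked at 0, 8, 16, 24, 32 and 40 h of exposure.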

Test [8] in a line: A CellTox Green Cytotoxicity Assay to monitor cytotoxicity in HEK293 cells - 40 hour (AID 1224871). Further: nearly all actives have a fitted effect of over 45% in size. The gist of the method:
as §3

Test [9] can be described thus: qHTS RealTime-Glo MT Cell Viability Assay in HEK293 cells - 16 hour (AID 1224872). The method, boiled down:
as §2

Test [10] can be described thus: qHTS RealTime-Glo MT Cell Viability Assay in HepG2 cells - 8 hour (AID 1224873). Further: nearly all actives have a fitted effect of over 55% in size. The method, boiled down: as §4
The nature of test [11]: A CellTox Green Cytotoxicity Assay to monitor cytotoxicity in HEK293 cells - 24 hour (AID 1224875). Further: series mostly up to about 77 µM; nearly all actives have a fitted effect of over 45% in size. The method, boiled down: as §3
The nature of test [12]: A CellTox Green Cytotoxicity Assay to monitor cytotoxicity in HepG2 cells - 16 hour (AID 1224876). Further: nearly all actives have a fitted effect of over 45% in size. The method, boiled down:
(§5)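 HepG2 cells, 600/well, preincubated 5 h with CellTox Green dye, then exposed to Tox21 compounds in DMSO at 37 C for up to 40 h. Dead-cell DNA fluorescence read at the indicated time point.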

A short description of test [13]: qHTS RealTime-Glo MT Cell Viability Assay in HepG2 cells - 32 hour (AID 1224877). Further: nearly all actives have a fitted effect of over 55% in size. The gist of the method: as §1
Test [14] can be described thus: A CellTox Green Cytotoxicity Assay to monitor cytotoxicity in HepG2 cells - 24 hour (AID 1224878). Further: nearly all actives have a fitted effect of over 45% in size. Further: potency means the concentration at half of the fitted maximal effect. The gist of the method: as §5
Test [15] in a line: A CellTox Green Cytotoxicity Assay to monitor cytotoxicity in HepG2 cells - 40 hour (AID 1224879). Further: nearly all actives have a fitted effect of over 40% in size. Further: potency means the concentration at half of the fitted maximal effect. The method, boiled down:
as §5

The nature of test [16]: qHTS RealTime-Glo MT Cell Viability Assay in HEK293 cells - 0 hour (AID 1224880). The method, boiled down: (§6)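 600 cells/well were plated with the nonlytic NanoLuc/prosubstrate reagent, pre-incubated 5 h, then given 23 nL of compound in DMSO. Incubation at 37 C for 40 h, with luminescence from viable-cell-reduced substrate read repeatedly from 0 h.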
The nature of test [17]: qHTS assay to identify small molecule agonists of the hypoxia (HIF-1) signaling pathway (AID 1224846; active means well fitted activation curve with a large enough effect in the signal ratio in the repeat runs, not every such curve was filed as active; the % refers to the signal ratio). The gist of the method:
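HRE-bla ME-180 beta-lactamase reporter cells in medium with 0.5% dialyzed FBS, pre-incubated 5 h then exposed to compounds 17 h at 37C, 5% CO2; reporter induction read with CCF4-AM FRET substrate.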

Test [18] can be described thus: qHTS RealTime-Glo MT Cell Viability Assay in HEK293 cells - 40 hour (AID 1224874). Further: nearly all actives have a fitted effect of over 50% in size. The following applies: RealTime-Glo luminescence; max response: stronger effect = lower value. The method, boiled down: as §6
A short description of test [19]: qHTS assay to identify small molecule agonists of the hypoxia (HIF-1) signaling pathway - cell viability counter screen (AID 1224844; calls by dose curve; further: nearly all actives have a fitted effect of over 50% in size). The method, boiled down:
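HRE-bla ME-180 cells, 2,000/well in 0.5% dialyzed FBS medium, treated 17 h at 37C with compounds. Viability read in the same wells as the bla reporter, by CellTiter-Glo luminescence after 30 min at room temperature.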

This note sets out measurements from PubChem BioAssay (Tox21).

Molecules are shown by their SMILES. Where “and” joins values, the source holds several entries; their conditions need not be identical. Identical values can stand only once. Results filed as inconclusive are left out. Some compounds were tested as several samples or in several runs, with calls that do not always agree. Calls of active or inactive are those of the source. Unless noted, the call rests on the fitted dose curve; in most records, active means well fitted curve in the direction sought with a large enough effect in the repeat runs; inconclusive means weak or mixed curves; inactive means no such curve, though single readings can be large; an effect the other way counts as inactive or inconclusive.
On the % scale 0 is the no-effect control and ±100 the full control effect.

As to `CC1(C)S[C@@H]2[C@H](NC(=O)COc3ccccc3)C(=O)N2[C@H]1C(=O)O`, the call in [1], in test [2], in test [3], in [6], in test [7] and in [12] was inactive. Besides, the molecule was classed as inactive in test [13] and in test [16]. Further, the Potency result in test [4], in [5], in test [8], in test [9], in [10] and in test [11] was “inactive” each time. The Potency entry in test [14] and in [15] was “inactive” throughout.
Regarding `NCCNCCN`, the call in [1], in [17], in test [2], in test [3], in [6] and in test [7] was inactive. The outcome in [12], in test [13] and in test [16] was inactive. In addition, the Potency entry in [4], in test [8], in test [9], in test [10], in [11] and in test [14] was “inactive” each time. Moreover, in test [15], the Potency entry is “inactive”. In [18], the max response is -1.22% (inactive) and 0.475% (inactive).
In the case of `O=C(O)CCCCCCCCC(=O)O`, the result in test [1], in test [17], in test [2], in [3], in [7] and in test [12] was inactive. The molecule was called inactive in [13] and in [16]. In addition, the Potency result in [4], in [8], in [9], in test [10], in test [11] and in test [14] was “inactive” throughout. Also, in [15], the Potency result was “inactive”. The max response in test [18] was 1.05% (inactive) and 1.59% (inactive).
As to `COc1ccc(C)cc1N`, the call in [1], in test [17], in test [2], in test [6], in test [7] and in test [12] was inactive. The result in test [13] and in test [16] was inactive. In addition, the Potency result in test [4], in test [5], in [8], in [9], in test [10] and in test [11] was “inactive” each time. Also, the Potency entry in test [14] and in test [15] was “inactive” in each case. Also, in test [18], the max response was 3.89% (inactive) and 7.66% (inactive).
With `C[C@]12CC[C@@H]3c4ccc(O)cc4CC[C@H]3[C@@H]1C[C@@H](O)[C@@H]2O`, the result in [1], in test [17], in test [2], in test [6], in [7] and in test [12] was inactive. Further, the result in test [13] and in [16] was inactive. Besides, the Potency result in test [4], in test [5], in test [8], in [9], in test [10] and in test [11] was “inactive” throughout. Moreover, the Potency result in test [14] and in test [15] was “inactive” in each case. The max response in test [18] is -25.2% (inactive).
Consider `O=C1CCCC1`, for which the result in test [1], in [17], in test [2], in [3], in test [6] and in [7] was inactive. For the same molecule, the call in test [12], in test [13] and in [16] was inactive. The Potency result in test [4], in test [8], in [9], in [10], in test [11] and in [14] was “inactive” each time. Further, the Potency entry in test [15] was “inactive”.
Take `CC(C)(Oc1ccc(CCNC(=O)c2ccc(Cl)cc2)cc1)C(=O)O`: the molecule was called inactive in test [19], in test [1], in [2], in [3], in test [6] and in test [7]. Further, the molecule was classed as inactive in test [12], in test [13] and in test [16]. The Potency entry in [4], in test [8], in [9], in [10], in test [11] and in test [14] was “inactive” throughout. For the same molecule, the Potency entry in test [15] was “inactive”.
On to `CNC(=O)Oc1ccc2c(c1)[C@]1(C)CCN(C)[C@@H]1N2C`, for which the outcome in [1], in test [2], in test [6], in test [7], in test [12] and in [13] was inactive. For the same molecule, the outcome in [16] was inactive. For the same molecule, the Potency entry in test [4], in test [5], in test [8], in test [9], in test [10] and in [11] was “inactive” in each case. For the same molecule, the Potency entry in test [14] and in test [15] was “inactive” each time. Further, the max response in test [18] was 4.52% (inactive) and 8.75% (inactive).
Turning to `CCCCCC(=O)O`, the molecule was called inactive in test [1], in test [17], in test [2], in [3], in [6] and in [7]. The molecule was called inactive in test [12], in [13] and in test [16]. The Potency result in test [4], in test [5], in test [8], in test [9], in test [10] and in [11] was “inactive” in each case. For the same molecule, the Potency entry in test [14] and in [15] was “inactive” throughout. In addition, in [18], the max response was 18.5% (inactive) and 15.2% (inactive).
Turning to `C[Si]1(C)O[Si](C)(C)O[Si](C)(C)O[Si](C)(C)O1`, the call in [19], in test [1], in test [17], in [2], in test [7] and in [12] was inactive. In addition, the outcome in [13] and in test [16] was inactive. For the same molecule, the Potency result in [4], in test [5], in test [8], in [9], in test [10] and in test [11] was “inactive” each time. Moreover, the Potency result in test [14] and in test [15] was “inactive” throughout. For the same molecule, the max response in test [18] is 3.24% (inactive) and 9.03% (inactive).
Consider `CCCCC(C=O)CC` (stereo unspecified), for which the molecule was called inactive in [1], in test [17], in test [2], in test [7], in [12] and in test [13]. In addition, the molecule was called inactive in test [16]. For the same molecule, the Potency result in test [4], in test [5], in test [8], in test [9], in [10] and in test [11] was “inactive” throughout. Also, the max response in [18] was -0.352% (inactive) and 2.13% (inactive). The Potency result in [14] was “inactive and 14.6 µM (active)”; in [15] it was “inactive and 14.6 µM (active)”.
Turning to `NC(=S)NNC(N)=S`, the outcome in [19], in [1], in test [17], in test [2], in [7] and in test [12] was inactive. Also, the outcome in test [13] and in test [16] was inactive. In addition, the Potency entry in test [4], in [5], in test [8], in [9], in [10] and in [11] was “inactive” throughout. Besides, the Potency result in test [14] and in [15] was “inactive” each time. In addition, the max response in [18] is 7.65% (inactive) and -11.1% (inactive).
For the molecule `Cc1ccc2ncccc2c1`, the result in [1], in [17], in test [2], in [3], in test [6] and in test [7] was inactive. Also, the outcome in test [12], in [13] and in test [16] was inactive. Besides, the Potency result in test [4], in test [8], in test [9], in test [10], in test [11] and in [14] was “inactive” in each case. Moreover, the Potency result in test [15] was “inactive”. In addition, in test [18], the max response is 0.634% (inactive) and 3.71% (inactive).
`O=c1[nH]cnc2[nH]ncc12`: the outcome in [19], in test [1], in test [2], in test [6], in test [7] and in test [12] was inactive. Further, the molecule was called inactive in test [13] and in [16]. Also, the Potency entry in test [4], in [8], in test [9], in test [10], in test [11] and in test [14] was “inactive” each time. Further, the Potency result in test [15] was “inactive”.
